Pf growth 96h = P. falciparum growth inhibition at 96 hour, primary screen for plastid delayed-death inhibitors | P. falciparum luciferase reporter growth, 96 h | AID 504834 | 6.9% of 320,000 active | Potency, µM (top dose mostly 28.7 µM), for inactives: at the highest dose activity change, negative = inhibition, most hits filed as inhibitors; also: potency is read from the fitted curve at half-maximal effect; % is scaled to controls: 0 for no effect and ±100 for the full control effect
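Cell-based qHTS: luciferase-tagged P. falciparum in erythrocytes (2% hematocrit, 0.05% parasitemia final) incubated with compounds for 96 hours, 37 C, 5% CO2; luciferase detection reagent then added and luminescence measured.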
HCMV antiviral = inhibitors of human cytomegalovirus; AID 1259415; 4.5% of 410,000 active; activity change, negative = inhibition, % at 57.5 µM; HFF cells, HCMV-luciferase reporter, 72 h; hits give low values; in the data active = activity change below about -60%; inconclusive = no clear call, values can overlap the other calls; inactive = above about -39%; also: % is scaled to controls: 0 for no effect and ±100 for the full control effect
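Inhibition of viral replication was scored as loss of reporter luminescence in HFFs infected with HCMV-luciferase (MOI 1 PFU/cell) for 72 h; compounds tested at 2 doses, normalized to buffer and Salinomycin controls.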
SARS PLpro yeast = blocks SARS-CoV papain-like protease in a yeast assay; S. cerevisiae expressing SARS-CoV PLpro, growth rescue; Potency, µM (titrated, usually from 32.9 µM), for the others: at the highest dose activity, positive = growth rescue, usual class: activators; 0.19% of 330,000 active; AID 485353; calls by dose curve; also: potency is read from the fitted curve at half-maximal effect; 0% is about no effect; nearly all actives have a fitted effect of over 55% in size
Pf growth 48h = P. falciparum growth inhibition at 48 hours (one generation). P. falciparum luciferase growth in erythrocytes, 48 h. Potency, µM (top dose mostly 28.7 µM), for inactives: at the top dose activity change, negative = inhibition, usual class: inhibitors. 5.9% of 310,000 active; also: potency is read from the fitted curve at half-maximal effect; % is scaled to controls: 0 for no effect and ±100 for the full control effect
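A one-generation exposure of luciferase-tagged malaria parasites in RPMI 1640/Albumax erythrocyte culture, 37 C and 5% CO2. Inhibition is inferred from decreased luminescence after adding detection reagent.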
HCV inh = inhibitors of hepatitis C virus infection; AID 651820; Potency, µM (titrated, usually from 41.8 µM), for the others: at the top dose activity change, negative = inhibition, hits mostly inhibitors; 3.4% of 340,000 active; Huh7.5.1 HCVcc-Cre infection, luciferase reporter, 44 h; also: potency is read from the fitted curve at half-maximal effect; % is scaled to controls: 0 for no effect and ±100 for the full control effect
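Compounds are dispensed onto cells plated 4 h earlier at 1,000 per well, with HCVcc-Cre virus (about 0.5 moi) added next. Following 44 h of culture, luminescent signal is measured for 15 sec after 15 min with substrate at room temperature.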
Sm TGR block = S. mansoni TGR enzyme inhibition | Potency, µM (doses to about 114 µM), inactives show at the top dose activity change, negative = inhibition, most hits filed as inhibitors | purified TGR, DTNB reduction, TNB absorbance 405 nm | Q962Y6 | AID 485364 | 3% of 360,000 active; also: potency is read from the fitted curve at half-maximal effect; % is scaled to controls: 0 for no effect and ±100 for the full control effect; nearly all actives have a fitted effect of over 60% in size
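First, TGR (20 nM dispensed) and NADPH were mixed with compound. Second, a 15 min room-temperature incubation followed. Third, further NADPH and then DTNB were added to start the reaction. Finally, TNB absorbance was monitored kinetically.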
The depositor's hits bear a star; ? = inconclusive; . = no result shown; [ ] = dose if it differs, or a comment. Rows were chosen to be rich in hits. Some 15% of all compounds tested hit in one or more screens of this group. Unless noted, calls follow the shape of the dose curve; as a rule, active = well fitted curve in the direction sought with a large enough effect; inconclusive = small, poorly fitted or top-dose-only effect, or another doubt; inactive = no such curve, though single readings can be large; an effect the other way counts as inactive or inconclusive.

SMILES	Pf growth 96h	HCMV antiviral	SARS PLpro yeast	Pf growth 48h	HCV inh	Sm TGR block
COc1ccc(NC(=O)c2ccc3c(c2)S(=O)(=O)c2ccccc2C3=O)cc1	.	-63*	.	.	3%	.
C[C@@]12CC[C@@H](C3=C(CCC3)C1)N2c1ccccc1	.	4	.	.	.	.
COc1ccc(-c2nsc(C(=O)N(c3ccc(F)cc3)C(C(=O)NC3CCCC3)c3ccc(OC)cc3)c2N)cc1 (stereo unspecified)	.	-1	-1%	2.6µM*	5%	0%
CCCCN(C(=O)c1ccccc1Cl)C(CC(C)C)c1nc2ccccc2[nH]1 (stereo unspecified)	.	-22	.	.	.	.
Cc1ccc2cc(-c3noc(C(C)(C)C)n3)c(=O)[nH]c2c1	18%	-15	-7%	?	-9%	-4%
COc1ccc(CCNS(=O)(=O)c2cc(-c3onc(C)c3C)ccc2OC)cc1OC	.	-11	.	.	.	2%
Cc1ccc(N2C(=O)C3CCCN3C2=S)c(C)c1 (stereo unspecified)	?	-4	-3%	?	4%	-3%
Cc1noc(C)c1-c1ccc2ncnc(NCc3cccc(-c4ccccc4)c3)c2c1	3.7µM*	.	-7%	?	.	0%
CCC(=O)Nc1cccc(C(=O)/C=C/c2ccccc2)c1	?	-104*	-27%	44%	-26%	?
CCS(=O)(=O)c1ncc(Cl)c(C(=O)N(Cc2ccccc2)Cc2ccco2)n1	.	-99*	.	.	.	8.9µM*
COc1cccc(-c2nc(CS(=O)(=O)CC(=O)N3CCN(c4ccccn4)CC3)c(C)o2)c1	?	-16	3%	-2%	?	50µM*
c1ccc(COc2cccc(-c3cc4nc(NCCc5ccncc5)ccn4n3)c2)cc1	.	9	.	.	.	.
CCOc1ccc(CN2CCN(Cc3[nH]c4ccccc4c3C)CC2CCO)cc1 (stereo unspecified)	10µM*	95	-1%	?	?	-15%[57.1 µM]
O=[N+]([O-])c1ccc(N=Cc2ccc(Br)c([N+](=O)[O-])c2)cc1	?	?	-13%	0%	?	32µM*
CCOc1ccc(CC(=O)Nc2c(C(=O)c3ccc(F)cc3)oc3ccc(Cl)cc23)cc1OCC	.	1	.	.	.	0%
CC(=O)N1CCc2c(sc(NC(=O)C3CCN(S(=O)(=O)c4cccs4)CC3)c2C(N)=O)C1	?	-11	4%	12µM*	8%	-3%
O=C1N=C(c2ccccc2)S/C1=C\c1cccs1	39%	17	2%	.	-5%	4µM*
CSCCC(NC(=O)C12CC3CC(CC(C3)C1)C2)C(=O)OCC(=O)c1ccc(C)cc1 (stereo unspecified)	0.33µM*	11	5%	-4%	29%	0%
CC1(C)CC(NC(=O)C23CCC(C)(C2Br)C3(C)C)CC(C)(C)N1 (stereo unspecified)	-22%	13	1%	-20%	-13%	10%
Cc1noc(C)c1COc1ccccc1C(=O)NCCOc1ccccc1	?	-23	0%	?	-1%	-3%
COc1ccc(Cl)cc1NC(=O)CCn1nc(C)cc1C	.	-10	.	.	.	-4%
CC(=O)Nc1ccc(-c2ccnc3c2CC(C(=O)Nc2cccc(C(C)=O)c2)O3)cc1 (stereo unspecified)	.	19	.	.	.	.
CN(CC(=O)Nc1ccc(Cl)cc1)C(=O)CN1C(=O)C2CCCCC2C1=O (stereo unspecified)	.	6	.	.	.	.
COC(=O)c1ccc2nc(-c3ccc(Cl)cc3)c(Cc3ccsc3)n2c1	.	3	.	.	.	.
O=C(Nc1ccc(Cl)c(Cl)c1)c1ccncc1	15µM*	89	-19%	72%	-26%	0%
